Data published in the supplement of paper PMC11732987, “Enantioselective OTUD7B fragment discovery through chemoproteomics screening and high-throughput optimisation” (Communications Chemistry, 2025).

Key:
Test in all cases: log2 ratio of Biotin-Ahx-Ub-VS probe labelling (fragment/DMSO); higher = less target engagement (more negative = stronger competition), active = hit call of the paper (q ≤ 0.05, log2 ratio ≤ -1)
Conditions in all cases: compound concentration: 200 uM; treatment time: 3 h
[1] = target: USP34 (UniProt Q70CQ2)
USP34, sequence (Q70CQ2 whole entry, the tested form may be a part): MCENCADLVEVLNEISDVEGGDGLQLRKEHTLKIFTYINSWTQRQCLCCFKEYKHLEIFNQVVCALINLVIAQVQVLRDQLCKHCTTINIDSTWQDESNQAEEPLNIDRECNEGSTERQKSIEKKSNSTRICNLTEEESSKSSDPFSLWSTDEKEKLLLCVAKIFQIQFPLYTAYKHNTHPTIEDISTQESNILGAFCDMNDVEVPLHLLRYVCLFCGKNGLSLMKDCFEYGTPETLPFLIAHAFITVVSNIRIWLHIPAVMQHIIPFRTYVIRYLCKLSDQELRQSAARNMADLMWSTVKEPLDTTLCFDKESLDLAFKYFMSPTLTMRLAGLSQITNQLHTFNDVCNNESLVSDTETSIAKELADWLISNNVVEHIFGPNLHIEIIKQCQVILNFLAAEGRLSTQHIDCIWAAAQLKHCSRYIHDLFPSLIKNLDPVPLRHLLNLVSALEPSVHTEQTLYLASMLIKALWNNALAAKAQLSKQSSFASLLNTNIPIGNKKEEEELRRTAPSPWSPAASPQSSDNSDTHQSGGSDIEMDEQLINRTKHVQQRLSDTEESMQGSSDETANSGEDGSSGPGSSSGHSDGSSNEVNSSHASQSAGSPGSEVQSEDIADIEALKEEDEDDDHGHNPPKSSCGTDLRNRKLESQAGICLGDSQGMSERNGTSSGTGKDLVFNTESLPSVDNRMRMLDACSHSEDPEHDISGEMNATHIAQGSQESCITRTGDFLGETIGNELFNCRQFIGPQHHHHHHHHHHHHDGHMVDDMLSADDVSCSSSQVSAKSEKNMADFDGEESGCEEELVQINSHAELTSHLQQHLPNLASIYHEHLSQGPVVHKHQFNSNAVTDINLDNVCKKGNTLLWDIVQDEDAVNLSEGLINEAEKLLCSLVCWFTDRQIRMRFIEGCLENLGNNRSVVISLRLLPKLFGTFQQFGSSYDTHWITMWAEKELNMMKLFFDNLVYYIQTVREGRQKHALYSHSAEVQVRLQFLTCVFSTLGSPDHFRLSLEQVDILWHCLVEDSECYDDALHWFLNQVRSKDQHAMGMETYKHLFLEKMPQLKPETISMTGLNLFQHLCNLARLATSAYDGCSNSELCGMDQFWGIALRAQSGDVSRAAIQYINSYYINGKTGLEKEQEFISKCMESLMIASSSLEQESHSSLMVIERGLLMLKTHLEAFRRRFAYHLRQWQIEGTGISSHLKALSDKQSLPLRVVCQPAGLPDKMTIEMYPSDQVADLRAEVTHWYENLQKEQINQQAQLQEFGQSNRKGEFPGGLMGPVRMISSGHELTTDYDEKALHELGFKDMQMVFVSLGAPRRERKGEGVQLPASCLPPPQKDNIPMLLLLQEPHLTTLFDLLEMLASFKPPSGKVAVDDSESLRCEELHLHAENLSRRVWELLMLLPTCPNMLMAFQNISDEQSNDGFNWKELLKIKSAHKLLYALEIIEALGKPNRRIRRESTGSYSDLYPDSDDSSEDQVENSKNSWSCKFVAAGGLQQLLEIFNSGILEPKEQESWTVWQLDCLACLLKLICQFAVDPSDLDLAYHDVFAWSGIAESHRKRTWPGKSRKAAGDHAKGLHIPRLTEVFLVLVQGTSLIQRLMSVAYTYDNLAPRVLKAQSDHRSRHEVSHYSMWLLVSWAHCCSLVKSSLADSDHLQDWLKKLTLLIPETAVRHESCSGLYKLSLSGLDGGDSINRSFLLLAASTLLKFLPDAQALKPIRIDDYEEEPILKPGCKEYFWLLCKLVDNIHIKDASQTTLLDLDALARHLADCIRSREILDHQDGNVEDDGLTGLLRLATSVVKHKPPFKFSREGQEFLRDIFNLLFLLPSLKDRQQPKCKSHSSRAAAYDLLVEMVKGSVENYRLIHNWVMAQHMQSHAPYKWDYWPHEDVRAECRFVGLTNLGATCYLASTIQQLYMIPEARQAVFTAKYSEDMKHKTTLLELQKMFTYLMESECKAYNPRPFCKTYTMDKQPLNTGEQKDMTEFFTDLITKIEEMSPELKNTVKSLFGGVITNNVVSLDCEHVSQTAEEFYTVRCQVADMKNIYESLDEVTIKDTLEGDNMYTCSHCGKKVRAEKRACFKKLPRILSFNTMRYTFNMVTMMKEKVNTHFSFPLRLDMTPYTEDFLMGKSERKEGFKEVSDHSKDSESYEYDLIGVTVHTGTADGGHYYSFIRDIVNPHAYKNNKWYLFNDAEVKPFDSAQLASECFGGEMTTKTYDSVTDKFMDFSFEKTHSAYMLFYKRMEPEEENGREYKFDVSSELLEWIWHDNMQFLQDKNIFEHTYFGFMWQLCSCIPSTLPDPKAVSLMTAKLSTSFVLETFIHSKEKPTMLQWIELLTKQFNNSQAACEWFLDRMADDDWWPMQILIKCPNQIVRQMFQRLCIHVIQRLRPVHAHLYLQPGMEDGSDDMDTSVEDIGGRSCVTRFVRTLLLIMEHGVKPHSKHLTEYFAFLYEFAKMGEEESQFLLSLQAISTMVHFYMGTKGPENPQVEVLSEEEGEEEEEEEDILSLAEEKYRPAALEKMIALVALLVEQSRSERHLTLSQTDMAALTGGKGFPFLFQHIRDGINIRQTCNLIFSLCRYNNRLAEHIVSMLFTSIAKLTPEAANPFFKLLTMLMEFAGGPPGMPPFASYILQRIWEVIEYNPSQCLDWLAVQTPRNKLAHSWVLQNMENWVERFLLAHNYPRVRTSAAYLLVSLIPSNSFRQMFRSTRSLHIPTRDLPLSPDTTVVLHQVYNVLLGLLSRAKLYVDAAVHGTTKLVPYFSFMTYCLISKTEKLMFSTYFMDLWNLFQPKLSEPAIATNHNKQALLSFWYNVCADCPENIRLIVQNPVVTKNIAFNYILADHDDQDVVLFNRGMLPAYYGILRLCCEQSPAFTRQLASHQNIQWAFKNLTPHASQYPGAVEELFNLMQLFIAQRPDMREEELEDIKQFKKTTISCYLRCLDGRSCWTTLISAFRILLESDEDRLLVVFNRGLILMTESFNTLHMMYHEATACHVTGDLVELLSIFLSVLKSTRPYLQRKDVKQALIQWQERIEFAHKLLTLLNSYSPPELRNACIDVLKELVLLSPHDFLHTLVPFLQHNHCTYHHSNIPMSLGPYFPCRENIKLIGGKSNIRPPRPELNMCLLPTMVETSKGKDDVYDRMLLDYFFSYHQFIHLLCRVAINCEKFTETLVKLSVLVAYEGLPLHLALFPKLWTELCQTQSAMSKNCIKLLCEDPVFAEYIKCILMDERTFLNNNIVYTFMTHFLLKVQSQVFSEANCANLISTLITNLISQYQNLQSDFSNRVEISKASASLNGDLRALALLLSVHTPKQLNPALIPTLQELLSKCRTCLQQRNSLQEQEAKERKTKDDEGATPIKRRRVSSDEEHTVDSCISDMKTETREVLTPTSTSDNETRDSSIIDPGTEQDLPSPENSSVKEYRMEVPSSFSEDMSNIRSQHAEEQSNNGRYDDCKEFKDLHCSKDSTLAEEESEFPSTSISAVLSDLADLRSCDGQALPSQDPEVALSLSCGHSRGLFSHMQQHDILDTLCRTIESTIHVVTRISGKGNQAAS
Method in brief: (§1)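 The table lists average log2 ratios of fragment over vehicle, from an unpaired t-test on global-median-normalised Spectronaut label-free quantities. Proteins with ≥2 unique peptides were used. Samples were HEK293T lysate (495 µg) treated in triplicate with fragment at 200 µM or vehicle for 3 h, then with Biotin-Ahx-Ub-VS (0.5 µM final) for 1 h, with labelled DUBs NeutrAvidin-enriched and run by diaPASEF LC-MS/MS.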

[2] = target: T1, USP36 (UniProt Q9P275)
T1 sequence (whole entry): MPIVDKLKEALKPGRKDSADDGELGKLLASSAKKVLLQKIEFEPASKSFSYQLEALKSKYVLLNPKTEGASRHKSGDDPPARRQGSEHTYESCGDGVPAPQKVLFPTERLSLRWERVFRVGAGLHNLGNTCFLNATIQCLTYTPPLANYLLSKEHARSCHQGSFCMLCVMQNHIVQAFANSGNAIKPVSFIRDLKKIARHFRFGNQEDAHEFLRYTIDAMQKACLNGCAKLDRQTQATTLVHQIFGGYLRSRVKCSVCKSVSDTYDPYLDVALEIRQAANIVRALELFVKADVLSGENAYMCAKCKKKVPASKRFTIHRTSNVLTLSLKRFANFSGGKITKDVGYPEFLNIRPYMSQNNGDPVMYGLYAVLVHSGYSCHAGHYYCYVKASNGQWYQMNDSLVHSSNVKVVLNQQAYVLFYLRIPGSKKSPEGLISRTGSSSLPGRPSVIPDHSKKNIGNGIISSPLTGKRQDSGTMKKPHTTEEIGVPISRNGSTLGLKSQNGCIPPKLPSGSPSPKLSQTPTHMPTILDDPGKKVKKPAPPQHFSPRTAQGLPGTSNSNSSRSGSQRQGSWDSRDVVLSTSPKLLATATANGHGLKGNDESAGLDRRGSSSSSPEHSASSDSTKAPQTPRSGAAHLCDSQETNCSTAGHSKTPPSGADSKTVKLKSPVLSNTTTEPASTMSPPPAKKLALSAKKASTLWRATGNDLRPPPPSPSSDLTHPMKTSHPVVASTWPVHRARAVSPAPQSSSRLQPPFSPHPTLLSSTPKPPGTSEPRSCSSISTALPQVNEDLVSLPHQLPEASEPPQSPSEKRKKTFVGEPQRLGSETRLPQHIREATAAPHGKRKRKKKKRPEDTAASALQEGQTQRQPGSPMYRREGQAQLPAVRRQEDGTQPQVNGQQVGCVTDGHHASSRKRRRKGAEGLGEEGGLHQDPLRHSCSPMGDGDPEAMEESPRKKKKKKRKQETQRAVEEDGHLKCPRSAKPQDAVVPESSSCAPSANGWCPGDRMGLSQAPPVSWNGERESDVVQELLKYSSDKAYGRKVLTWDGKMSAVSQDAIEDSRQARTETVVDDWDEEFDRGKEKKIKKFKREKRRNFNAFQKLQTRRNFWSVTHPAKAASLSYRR
Method in brief: as §1

[3] = target: T2, USP38 (UniProt Q8NB14)
T2 sequence (whole entry): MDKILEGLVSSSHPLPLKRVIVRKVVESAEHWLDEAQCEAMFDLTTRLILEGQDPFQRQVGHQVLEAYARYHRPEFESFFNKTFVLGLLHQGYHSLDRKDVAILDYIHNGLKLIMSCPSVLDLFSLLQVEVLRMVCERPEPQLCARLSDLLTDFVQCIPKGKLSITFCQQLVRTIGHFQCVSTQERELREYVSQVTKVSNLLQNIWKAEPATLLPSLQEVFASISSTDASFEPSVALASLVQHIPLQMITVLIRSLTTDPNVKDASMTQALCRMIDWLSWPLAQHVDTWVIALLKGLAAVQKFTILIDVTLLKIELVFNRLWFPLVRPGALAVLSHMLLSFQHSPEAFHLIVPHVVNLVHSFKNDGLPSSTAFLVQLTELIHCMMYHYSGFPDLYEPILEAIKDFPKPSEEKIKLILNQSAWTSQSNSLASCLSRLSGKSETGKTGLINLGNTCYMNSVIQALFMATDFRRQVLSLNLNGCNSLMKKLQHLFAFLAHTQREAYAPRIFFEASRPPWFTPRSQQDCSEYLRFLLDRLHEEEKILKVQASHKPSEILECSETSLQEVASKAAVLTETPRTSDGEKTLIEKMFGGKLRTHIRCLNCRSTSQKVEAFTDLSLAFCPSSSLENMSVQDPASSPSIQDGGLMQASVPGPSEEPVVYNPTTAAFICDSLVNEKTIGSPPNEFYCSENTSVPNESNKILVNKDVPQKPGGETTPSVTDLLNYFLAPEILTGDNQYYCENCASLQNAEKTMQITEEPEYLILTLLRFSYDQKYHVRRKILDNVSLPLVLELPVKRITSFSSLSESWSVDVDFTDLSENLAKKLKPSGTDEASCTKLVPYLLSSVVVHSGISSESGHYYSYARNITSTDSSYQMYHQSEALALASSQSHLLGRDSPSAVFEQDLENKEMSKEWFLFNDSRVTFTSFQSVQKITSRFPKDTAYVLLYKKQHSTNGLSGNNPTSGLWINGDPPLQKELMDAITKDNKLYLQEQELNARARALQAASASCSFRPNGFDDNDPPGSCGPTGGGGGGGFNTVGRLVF
Method in brief: as §1

[4] = target: T3, USP39 (UniProt Q53GS9)
T3 sequence (whole entry): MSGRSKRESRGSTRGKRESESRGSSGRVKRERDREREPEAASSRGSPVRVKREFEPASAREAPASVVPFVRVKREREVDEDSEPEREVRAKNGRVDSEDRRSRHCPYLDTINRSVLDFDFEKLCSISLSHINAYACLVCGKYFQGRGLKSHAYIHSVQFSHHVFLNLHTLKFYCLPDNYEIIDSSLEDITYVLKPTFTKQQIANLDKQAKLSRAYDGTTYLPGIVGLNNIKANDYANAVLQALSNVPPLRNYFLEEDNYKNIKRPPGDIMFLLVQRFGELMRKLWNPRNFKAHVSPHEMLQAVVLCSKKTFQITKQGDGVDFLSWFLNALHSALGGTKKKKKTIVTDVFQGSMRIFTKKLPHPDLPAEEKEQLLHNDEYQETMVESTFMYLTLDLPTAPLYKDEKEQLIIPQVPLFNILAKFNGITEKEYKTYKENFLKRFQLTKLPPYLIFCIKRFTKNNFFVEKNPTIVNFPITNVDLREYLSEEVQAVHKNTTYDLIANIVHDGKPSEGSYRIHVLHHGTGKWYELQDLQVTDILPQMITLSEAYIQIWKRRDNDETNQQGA
Method in brief: as §1

[5] = target: T4, USP4 (UniProt Q13107)
T4 sequence (whole entry): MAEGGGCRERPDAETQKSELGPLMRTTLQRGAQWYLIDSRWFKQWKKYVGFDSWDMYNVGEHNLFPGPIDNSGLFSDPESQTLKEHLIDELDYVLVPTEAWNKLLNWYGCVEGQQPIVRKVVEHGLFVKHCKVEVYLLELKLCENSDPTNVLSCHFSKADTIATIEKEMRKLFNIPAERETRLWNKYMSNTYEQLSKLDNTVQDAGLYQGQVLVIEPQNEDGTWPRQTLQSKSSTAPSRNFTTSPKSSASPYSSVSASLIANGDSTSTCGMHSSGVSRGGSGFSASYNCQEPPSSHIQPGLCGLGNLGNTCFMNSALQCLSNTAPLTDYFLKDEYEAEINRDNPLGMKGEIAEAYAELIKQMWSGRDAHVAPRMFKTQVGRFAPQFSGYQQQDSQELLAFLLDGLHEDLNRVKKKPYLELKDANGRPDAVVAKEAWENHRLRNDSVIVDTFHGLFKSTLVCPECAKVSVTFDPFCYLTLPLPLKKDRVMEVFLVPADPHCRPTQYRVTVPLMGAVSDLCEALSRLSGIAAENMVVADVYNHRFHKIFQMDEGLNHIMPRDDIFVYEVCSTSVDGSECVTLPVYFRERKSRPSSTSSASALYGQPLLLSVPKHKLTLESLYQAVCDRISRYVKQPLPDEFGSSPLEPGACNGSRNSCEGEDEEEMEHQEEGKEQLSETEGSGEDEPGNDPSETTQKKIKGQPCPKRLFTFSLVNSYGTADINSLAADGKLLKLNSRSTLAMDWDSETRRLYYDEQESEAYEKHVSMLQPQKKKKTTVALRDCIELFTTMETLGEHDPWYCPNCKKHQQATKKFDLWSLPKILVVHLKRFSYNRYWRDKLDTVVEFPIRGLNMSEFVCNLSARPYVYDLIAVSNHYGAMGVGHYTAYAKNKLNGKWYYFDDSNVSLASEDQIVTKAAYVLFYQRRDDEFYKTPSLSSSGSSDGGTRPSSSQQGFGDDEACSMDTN
Method in brief: as §1

Measured: log2 ratio of Biotin-Ahx-Ub-VS probe labelling

O=C(CCl)N1CCC(C(=O)N2CCCC2)CC1
inactive: [1] -0.0649 | [2] -0.172 | [3] -0.135 | [4] -0.453 | [5] -0.208
